# Reference: the supplement of paper PMC3334620
# Over roughly 33,000 sequences, “E-score (-0.5 to 0.5)” has its median near -0.04; the highest 2% begin near 0.36. The entries come from a sample that favours the highest values as a whole.
# Biological target: T1, Hmlalpha2 (UniProt P0CY09)
# T1 sequence: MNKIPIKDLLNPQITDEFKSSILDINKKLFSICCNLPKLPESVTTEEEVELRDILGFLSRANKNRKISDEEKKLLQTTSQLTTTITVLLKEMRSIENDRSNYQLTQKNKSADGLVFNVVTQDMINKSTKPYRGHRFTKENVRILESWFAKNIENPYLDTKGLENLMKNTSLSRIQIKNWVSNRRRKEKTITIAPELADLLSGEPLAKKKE
# Assay: PBM E-score (8-mer binding enrichment) (E-score (-0.5 to 0.5)); higher = stronger / more preferred TF binding
# Details: protein concentration: 200 nM; construct: GST-full length
# Procedure: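 Universal 'all 10-mer' protein binding microarrays (Agilent AMADID 015681) probed with GST-tagged S. cerevisiae TFs (full-length or DBD) made by in vitro transcription/translation (PURExpress), about 100-200 nM. Bound TF was detected with fluorescent anti-GST. Each ungapped 8-mer (which stands for itself and its reverse complement) is scored by the PBM enrichment score (E-score), a modified Wilcoxon-Mann-Whitney statistic from -0.5 to +0.5, computed with the Universal PBM Analysis Suite. Scale: above 0.35 generally sequence-specific binding.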
row,Sequence,PBM E-score
1,GAAATACA,0.346
2,CACGCGTC,0.174
3,ATAAAAAG,0.19
4,AAACGACA,0.235
5,ATTGTGTG,0.112
6,GTGTAAAA,0.467
7,ATAAGCAG,-0.00191
8,CACACAGC,0.201
9,CACTAGGA,-0.225
10,AAACACTC,0.109
11,CCATACAC,0.145
12,AGGTAAGA,-0.0177
13,TAACGGCA,-0.0141
14,AGTCGGGA,-0.192
15,GGCCCGAA,-0.135
16,CCTTTACC,-0.204
17,AACGTAAT,0.379
18,GTGTTATA,0.444
19,AATCAACC,-0.103
20,GCTCAACC,-0.147
21,CACATGGC,0.0319
22,CCCCTTCA,-0.233
23,ACACACCA,0.369
24,CCCAATGC,-0.198
25,AGACACAT,0.128

row,Sequence,PBM E-score
1,ACACGGCT,0.32
2,AGGGTACG,0.0138
3,ACGTGTGG,0.136
4,GAGTTCGC,-0.169
5,CTAAACAA,0.0668
6,AATGTAGT,0.249
7,ACGTGTCG,0.308
8,GGTTTAAC,0.279
9,GCGCCAGA,-0.138
10,TATCAAAA,0.173
11,CAGCACCG,-0.189
12,CGACAATC,-0.19
13,ATTGCGTA,0.296
14,CCACGACA,-0.103
15,GAATCTTA,-0.127
16,GTAATGTA,0.413
17,TAGCAGCA,-0.0647
18,ATGTATTG,0.416
19,CGATCCGA,-0.256
20,CCAGGTAC,-0.122
21,TACATACA,0.443
22,ACTGTGTG,0.128
23,GTATTACA,0.403
24,AATGTAAC,0.296
25,CAAACCCG,-0.0693

row,Sequence,PBM E-score
1,GACATGCC,0.212
2,CTTATGTA,0.409
3,ATGTACAA,0.433
4,AGTGTTGC,0.169
5,GCGTTATA,0.218
6,AATGTAAA,0.434
7,CTCTGTTA,0.23
8,GACGCTCA,-0.111
9,AAACACGG,0.371
10,CATGTCAG,0.314
11,GGTAAGAA,-0.0659
12,ACTAACGG,-0.168
13,TTACATAA,0.474
14,AAACACCG,0.196
15,TTACGTAA,0.426
16,ACAAACAT,0.305
17,CCCGCCAC,-0.152
18,TCCCAGGA,-0.361
19,ACCCTGCA,0.0038
20,GAAAAACC,-0.0498
21,AAACATGT,0.445
22,ACATGCCA,0.397
23,GTATATAA,0.29
24,CGCGGCCC,-0.135
25,TGATGCAA,0.0282

row,Sequence,PBM E-score
1,GTTACGTA,0.293
2,AAAACACA,0.333
3,ACTTTACT,0.109
4,CTTTTATA,0.0262
5,AACACCGA,0.193
6,ATTAACAC,0.455
7,TACTGTCA,-0.0966
8,CCATGTAG,0.416
9,ATGGCATA,-0.0529
10,AGTAGACG,0.0433
11,AACAACAA,0.306
12,AGAATACG,0.192
13,GTACATAA,0.377
14,ATGTCATG,0.388
15,AACACGTC,0.377
16,AACGATCT,-0.0798
17,ACGTTAAA,0.362
18,CACATATA,0.311
19,AACAGGTT,0.11
20,CTGCCAGA,-0.232
21,CGAATCGC,-0.169
22,CACATTAC,0.375
23,AGAGGCCT,-0.263
24,CATACCCG,-0.117
25,AGTCTGCC,-0.184

row,Sequence,PBM E-score
1,CCATGTCG,0.336
2,CATAATAA,0.281
3,CGTTGTAA,0.368
4,AGGCTGCC,-0.401
5,ACATGGCG,0.324
6,TATTTACA,0.463
7,AGGTCGGA,-0.164
8,ATCTGAGC,-0.0204
9,CTCGCGTA,0.22
10,GCGACCAA,-0.0947
11,ACTCTATC,-0.0301
12,CCTACACA,0.266
13,GAGTGTTA,0.21
14,CACGTGTA,0.444
15,TCTGCGCA,-0.00074
16,ACGTAAAC,0.295
17,AAACACAT,0.314
18,AATACAAC,0.315
19,AATATTAT,0.189
20,CACCGGCG,-0.12
21,GTTTAAAA,0.215
22,GTGTTGTA,0.382
23,CCAGGCAA,-0.265
24,CTGTTTCC,-0.11
25,GTACACTA,0.135

row,Sequence,PBM E-score
1,TATGTCAA,0.426
2,AAGGGCCT,-0.136
3,ATTAACTC,0.216
4,GTTCTAGA,-0.00839
5,ACACGACA,0.412
6,ATTCACCA,0.0468
7,CGCACCGC,-0.177
8,ACGTAACG,0.161
9,ATCTCCTG,-0.0358
10,CCTCTCAC,-0.127
11,GAATAACC,-0.0464
12,ATGAGAAA,0.0401
13,TGCTGTAA,0.17
14,GATGTACA,0.379
15,AGCAAACG,-0.0759
16,CAGTGTAC,0.154
17,TGTAAAAA,0.444
18,CGCTCTCA,-0.165
19,GGATAGGA,-0.212
20,GATGTCGA,0.126
21,ATGTAATC,0.478
22,AAGTGTAC,0.0982
23,CGAGGGTA,-0.233
24,TAAACGGA,0.0215
25,ATTACGCC,0.187

row,Sequence,PBM E-score
1,CACAACAC,0.306
2,CCATAGCA,-0.145
3,TCCCTGAA,-0.0392
4,ATCTTGTA,0.383
5,GTTTAAAC,0.41
6,ACTACAGG,0.133
7,CATGAGGC,-0.166
8,GGGTGTAA,0.342
9,ATACATCC,0.308
10,CTTGTGTA,0.41
11,CCTTGTTC,-0.0497
12,ACAAGTAC,0.165
13,CGTACATA,0.363
14,CAAAACAG,0.124
15,ATCCCTAG,-0.00744
16,AAGAACCG,0.117
17,ATGTTAAG,0.445
18,AGCTTGTG,0.11
19,ATTGCCAA,-0.206
20,CCCCCGTA,-0.247
21,AACATCTT,-0.0095
22,ATCTACAA,0.307
